This passage reports Potency results from PubChem BioAssay (NCATS).

Results filed as inconclusive are left out. Entries that show only a call come without a potency. The source made the active and inactive calls. Calls follow the shape of the dose curve; as a rule, active = well fitted curve in either direction with a large enough effect (not every such curve was filed as active); inconclusive = small, poorly fitted or top-dose-only effect, or another doubt; inactive = flat fitted curve, though single readings scatter.
Potency is read from the fitted curve at half-maximal effect.

The experiment concerns the target Mitogen-activated protein kinase 10 (Mus musculus) (UniProt Q61831). The experiment in a line: JNK3 AlphaScreen Assay (AID 530).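 Also: kinase came from lysate of stimulated human HepG2 cells.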 To be noted: JNK3 lysate, c-Jun phosphorylation; series mostly up to 57.1 µM. The procedure, abridged: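 Biotinylated GST-cJun(1-79) served as substrate for JNK3 in HepG2 lysates stimulated with IL-1beta and TNF-alpha. ATP was 10 uM final, pH 7.6. Ser73 phosphorylation was quantified by AlphaScreen (680 nm excitation).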
As for `Fc1ccc(C(OCCCc2cnc[nH]2)c2ccc(F)cc2)cc1`, the Potency entry is “inactive”. Consider `O=C(O)Cc1ccc(-c2ccccc2)cc1`, for which the Potency entry was “inactive”. In the case of `CN1[C@@H]2CC[C@H]1CC(OC(c1ccccc1)c1ccccc1)C2` (stereo partly specified), the Potency result is “inactive”.

For `CN=c1nc(-c2ccccc2)n(-c2ccccc2)s1`, the Potency result was “inactive”.

Regarding `NCCSSCCN`, the Potency result is “inactive”. Consider `N#C/C(=C\c1ccc(O)c(O)c1)C(=O)NCCCc1ccccc1`, for which the Potency was 10 µM (active). Then `CC(C)Cc1ccc([C@H](C)C(=O)O)cc1`, with “inactive”; and `Cc1nc2sccn2c(=O)c1CCN1CCC(=C(c2ccccc2)c2ccc(F)cc2)CC1`, with “inactive”; and `NC(N)=NC(=O)c1nc(Cl)c(N2CCCCCC2)nc1N`, with “inactive”. Under `CN1CCc2cc(NC(=O)Nc3cccnc3)ccc21` stands “inactive”; under `O=C(O)c1cc([N+](=O)[O-])ccc1NCCCc1ccccc1`, “inactive”; under `NCCCS(=O)(=O)O`, “inactive”. Take `CNCC[C@H](Oc1ccc(C(F)(F)F)cc1)c1ccccc1`: the Potency result is “inactive”. Under `O=C(O)CC[C@@H](C(=O)O)N1C(=O)c2ccccc2C1=O` stands “inactive”; under `CN1CCc2ccccc2Cc2[nH]c3ccccc3c2CC1`, “inactive”; under `O=c1[nH]c2cc([N+](=O)[O-])c([N+](=O)[O-])cc2[nH]c1=O`, “inactive”.
